Laboratory results reported in publication PMC3315485, “Probing the Informational and Regulatory Plasticity of a Transcription Factor DNA–Binding Domain”.
Numbering of substitutions follows the chain as printed.

target: T1, MarA SAR (Escherichia coli, UniProt P0ACH5 1-127, W40S;Q43A); assay: MITOMI; MITOMI, 295 K (22 C); buffer, salt and pH not stated in the material; high values mean tight binding; details: protein: ivt; label: fluorescent; dsDNA, one strand shown
T1 sequence: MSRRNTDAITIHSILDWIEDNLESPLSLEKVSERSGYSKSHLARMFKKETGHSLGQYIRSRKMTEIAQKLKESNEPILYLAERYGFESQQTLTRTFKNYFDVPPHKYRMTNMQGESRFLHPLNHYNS
Summary of the method: (§1)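 Association constants were determined by MITOMI and are expressed for each site relative to the site with the highest affinity for the same protein variant. The MarA protein variants were made with the RTS E. coli HY kit by in vitro transcription and translation and labelled through addition of tRNA-lys-bodipy-fl. Testing covered 64 synthesized mar binding site variants, with fluorescence read on Genepix at 295K.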

| Sequence | binding signal |
| --- | --- |
| ATGCTACGTTTTGCTAAAT | 0.491 Ka relative to the best site of the variant |
| ATGTCACGTTTTGCTAAAT | 0.302 Ka relative to the best site of the variant |
| ATGGAACGTTTTGCTAAAT | 0.646 Ka relative to the best site of the variant |
| ATGTAGCGTTTTGCTAAAT | 0.152 Ka relative to the best site of the variant |
| ATGTGGCGTTTTGCTAAAT | 0.152 Ka relative to the best site of the variant |
| ATGTCCCGTTTTGCTAAAT | 0.233 Ka relative to the best site of the variant |
| ATGGACCGTTTTGCTAAAT | 0.573 Ka relative to the best site of the variant |
| ATGACTCGTTTTGCTAAAT | 0.657 Ka relative to the best site of the variant |
| ATGGCTCGTTTTGCTAAAT | 0.656 Ka relative to the best site of the variant |
| ATGGAGCGTTTTGCTAAAT | 0.506 Ka relative to the best site of the variant |
| ATGTGACGTTTTGCTAAAT | 0.165 Ka relative to the best site of the variant |
| ATGCAACGTTTTGCTAAAT | 0.461 Ka relative to the best site of the variant |
| ATGGCCCGTTTTGCTAAAT | 0.552 Ka relative to the best site of the variant |
| ATGCCTCGTTTTGCTAAAT | 0.486 Ka relative to the best site of the variant |
| ATGGGTCGTTTTGCTAAAT | 0.534 Ka relative to the best site of the variant |
| ATGAGACGTTTTGCTAAAT | 0.913 Ka relative to the best site of the variant |

| Sequence | binding signal |
| --- | --- |
| ATGCTTCGTTTTGCTAAAT | 0.508 Ka relative to the best site of the variant |
| ATGAATCGTTTTGCTAAAT | 0.481 Ka relative to the best site of the variant |
| ATGCAGCGTTTTGCTAAAT | 0.357 Ka relative to the best site of the variant |
| ATGTACCGTTTTGCTAAAT | 0.25 Ka relative to the best site of the variant |
| ATGCTCCGTTTTGCTAAAT | 0.548 Ka relative to the best site of the variant |
| ATGAGTCGTTTTGCTAAAT | 0.944 Ka relative to the best site of the variant |
| ATGTTGCGTTTTGCTAAAT | 0.191 Ka relative to the best site of the variant |
| ATGCGACGTTTTGCTAAAT | 0.43 Ka relative to the best site of the variant |
| ATGGGGCGTTTTGCTAAAT | 0.429 Ka relative to the best site of the variant |
| ATGATGCGTTTTGCTAAAT | 0.854 Ka relative to the best site of the variant |
| ATGACACGTTTTGCTAAAT | 0.637 Ka relative to the best site of the variant |
| ATGCCGCGTTTTGCTAAAT | 0.468 Ka relative to the best site of the variant |
| ATGGATCGTTTTGCTAAAT | 0.393 Ka relative to the best site of the variant |
| ATGAGCCGTTTTGCTAAAT | 1 Ka relative to the best site of the variant |
| ATGATACGTTTTGCTAAAT | 0.962 Ka relative to the best site of the variant |

target: T2, MarA TRR (Escherichia coli, UniProt P0ACH5 1-127, W40T;Q43R); assay: as above; details: protein: ivt; label: fluorescent; dsDNA, one strand shown
T2 sequence: T1 sequence with S40T, A43R
Summary of the method: as §1

| Sequence | binding signal |
| --- | --- |
| ATGCTACGTTTTGCTAAAT | 0.571 Ka relative to the best site of the variant |
| ATGTCACGTTTTGCTAAAT | 0.461 Ka relative to the best site of the variant |
| ATGGAACGTTTTGCTAAAT | 0.432 Ka relative to the best site of the variant |
| ATGTAGCGTTTTGCTAAAT | 0.356 Ka relative to the best site of the variant |
| ATGTGGCGTTTTGCTAAAT | 0.493 Ka relative to the best site of the variant |
| ATGTCCCGTTTTGCTAAAT | 0.399 Ka relative to the best site of the variant |
| ATGGACCGTTTTGCTAAAT | 1 Ka relative to the best site of the variant |
| ATGACTCGTTTTGCTAAAT | 0.382 Ka relative to the best site of the variant |
| ATGGCTCGTTTTGCTAAAT | 0.362 Ka relative to the best site of the variant |
| ATGGAGCGTTTTGCTAAAT | 0.392 Ka relative to the best site of the variant |
| ATGTGACGTTTTGCTAAAT | 0.413 Ka relative to the best site of the variant |
| ATGCAACGTTTTGCTAAAT | 0.501 Ka relative to the best site of the variant |
| ATGGCCCGTTTTGCTAAAT | 0.382 Ka relative to the best site of the variant |
| ATGCCTCGTTTTGCTAAAT | 0.474 Ka relative to the best site of the variant |
| ATGGGTCGTTTTGCTAAAT | 0.334 Ka relative to the best site of the variant |
| ATGAGACGTTTTGCTAAAT | 0.362 Ka relative to the best site of the variant |

| Sequence | binding signal |
| --- | --- |
| ATGCTTCGTTTTGCTAAAT | 0.576 Ka relative to the best site of the variant |
| ATGAATCGTTTTGCTAAAT | 0.309 Ka relative to the best site of the variant |
| ATGCAGCGTTTTGCTAAAT | 0.477 Ka relative to the best site of the variant |
| ATGTACCGTTTTGCTAAAT | 0.417 Ka relative to the best site of the variant |
| ATGCTCCGTTTTGCTAAAT | 0.445 Ka relative to the best site of the variant |
| ATGAGTCGTTTTGCTAAAT | 0.446 Ka relative to the best site of the variant |
| ATGTTGCGTTTTGCTAAAT | 0.665 Ka relative to the best site of the variant |
| ATGCGACGTTTTGCTAAAT | 0.589 Ka relative to the best site of the variant |
| ATGGGGCGTTTTGCTAAAT | 0.451 Ka relative to the best site of the variant |
| ATGATGCGTTTTGCTAAAT | 0.404 Ka relative to the best site of the variant |
| ATGACACGTTTTGCTAAAT | 0.369 Ka relative to the best site of the variant |
| ATGCCGCGTTTTGCTAAAT | 0.561 Ka relative to the best site of the variant |
| ATGGATCGTTTTGCTAAAT | 0.365 Ka relative to the best site of the variant |
| ATGAGCCGTTTTGCTAAAT | 0.448 Ka relative to the best site of the variant |
| ATGATACGTTTTGCTAAAT | 0.498 Ka relative to the best site of the variant |
